Experimental data as given in PubChem BioAssay (NCATS).
Values joined by “and” are separate entries in the source; they are usually repeats but may differ in a detail not shown here. Equal values may be shown once. Results filed as inconclusive are left out. Active and inactive are the calls of the source. Unless noted, calls come from the whole dose curve; as a rule, active = well fitted curve in the direction sought with a large enough effect; inconclusive = small, poorly fitted or top-dose-only effect, or another doubt; inactive = no such curve, though single readings can be large; an effect the other way counts as inactive or inconclusive.

Tests used:
[1] = qHTS assay for small molecule disruptors of the mitochondrial membrane potential - 1 hr assay (AID 651754; calls by dose curve; note: nearly all actives have a fitted effect of over 35% in size; note: potency is the fitted concentration of half-maximal effect)
Outline: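 HepG2, 2,000 cells/well, overnight attachment; cpd or DMSO 1 hr, 37C/5% CO2; Mito-MPS dye 30 min, 37C; fluorescence monomer (490/535) and aggregate (540/590).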

[2] = qHTS assay for small molecule disruptors of the mitochondrial membrane potential - 5 hr assay (AID 651755; calls by dose curve; note: nearly all actives have a fitted effect of over 40% in size; note: potency is the fitted concentration of half-maximal effect)
Outline: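 HepG2 cells (2,000/well), attached overnight, exposed to compound 5 hr at 37C, then Mito-MPS dye 30 min. Fluorescence read for monomers (490/535 nm) and aggregates (540/590 nm).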

[3] = target: Tumor necrosis factor (Homo sapiens) (UniProt P01375); assay: qHTS assay to identify small molecules that stimulate Tumor Necrosis Factor-alpha (TNF-alpha) secretion (AID 651757; active = well fitted curve in the direction sought with a large enough effect in the signal ratio; the % refers to the signal ratio; note: 0% is about no effect)
Chain of Tumor necrosis factor (Homo sapiens) (P01375 whole entry, looked up): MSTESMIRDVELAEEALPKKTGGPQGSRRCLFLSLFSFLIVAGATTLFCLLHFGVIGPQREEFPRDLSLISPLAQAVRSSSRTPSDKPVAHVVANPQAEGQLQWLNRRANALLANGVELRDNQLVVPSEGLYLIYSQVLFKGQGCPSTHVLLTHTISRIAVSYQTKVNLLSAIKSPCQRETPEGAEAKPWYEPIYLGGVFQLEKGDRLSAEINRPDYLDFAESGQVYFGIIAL
Outline: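 Read-out is HTRF, a TR-FRET sandwich of cryptate- and XL665-labeled anti-TNF-alpha antibodies detecting cytokine secreted by THP-1 cells. Cells had been incubated with test compounds at 37 C for 17 hrs beforehand.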

[4] = qHTS assay for environmental chemicals that activate the Aryl hydrocarbon Receptor (AhR) signaling pathway (AID 651777); details: 1A2-DRE human hepatoma cells, luciferase, 24 h; activation: stronger effect = higher value; note: nearly all actives have a fitted effect of over 15% in size; note: potency is the fitted concentration of half-maximal effect; for activation: % of control where 0% means no effect
Outline: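 Quantitative HTS in stably transfected human liver-derived cells whose luciferase gene sits downstream of the CYP1A2 promoter and dioxin response element. After 24 hr exposure at 37 C, One-Glo luminescence was measured.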

[5] = target: Peroxisome proliferator-activated receptor alpha (Homo sapiens) (UniProt Q07869); assay: qHTS assay for small molecule agonists of the peroxisome proliferator-activated receptor alpha (PPARalpha) signaling pathway (AID 651778); details: PathHunter PPARalpha complementation, chemiluminescence, 6 h; max response: stronger effect = higher value; note: % of control where 0% means no effect
Chain of Peroxisome proliferator-activated receptor alpha (Homo sapiens) (Q07869 whole entry, looked up, the tested form may be a part): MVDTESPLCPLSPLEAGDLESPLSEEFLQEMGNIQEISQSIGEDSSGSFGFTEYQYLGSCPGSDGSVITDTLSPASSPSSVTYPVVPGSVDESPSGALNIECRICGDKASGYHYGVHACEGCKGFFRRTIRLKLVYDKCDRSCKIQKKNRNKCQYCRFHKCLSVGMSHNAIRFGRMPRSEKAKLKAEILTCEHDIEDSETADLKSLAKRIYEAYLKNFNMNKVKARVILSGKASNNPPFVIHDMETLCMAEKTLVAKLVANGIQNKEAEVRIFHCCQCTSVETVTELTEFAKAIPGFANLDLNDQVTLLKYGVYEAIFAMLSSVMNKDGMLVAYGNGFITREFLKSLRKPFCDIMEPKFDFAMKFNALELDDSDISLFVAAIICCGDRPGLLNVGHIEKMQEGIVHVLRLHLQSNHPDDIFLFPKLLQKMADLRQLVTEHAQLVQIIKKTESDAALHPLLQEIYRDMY
Outline: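 Enzyme-fragment complementation assay in which ligand-bound PPARalpha translocates and forms an active enzyme that generates chemiluminescence. Cells were plated overnight, exposed to compound for 6 hr at 37 C, and then given detection reagent for 60 min at room temperature.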

[6] = qHTS assay for small molecule agonists of the antioxidant response element (ARE) signaling pathway (AID 651741; active = well fitted activation curve with a large enough effect in the signal ratio; the % refers to the signal ratio; note: potency is the fitted concentration of half-maximal effect; for activation: % of control where 0% means no effect)
Outline: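 CellSensor ARE-bla HepG2 cells (2,000/well) carrying ARE-driven beta-lactamase, exposed 16 h at 37 C. LiveBLAzer B/G FRET substrate added for 2 h at room temperature; fluorescence intensity read.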

[7] = Cell Proliferation Assay against the TMD8 Cell Line (Caspase readout at 16 hrs) (AID 651712); note: potency is the fitted concentration of half-maximal effect
Outline: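 TMD8 cells in RPMI with 5% FBS were treated with compound for 16 h at 37 C, then caspase 3/7 activation was read by Caspase-Glo luminescence. Percent activity was scaled to DMSO (0%) and 9.2 uM bortezomib final (100%).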

[8] = Cell Proliferation Assay against the TMD8 Cell Line (Caspase readout at 8 hrs) (AID 651713); note: potency is the fitted concentration of half-maximal effect
Outline: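 Seed log-phase TMD8 cells, add compound by pin tool, incubate 8 h at 37C under 5% CO2, equilibrate to room temperature, add Caspase-Glo, wait 15 min, read luminescence; percent activity uses DMSO and 9.2 uM bortezomib controls.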

[9] = qHTS assay for small molecule activators of the nuclear factor-kappa B (NF-kB) signaling pathway (AID 651749; active = well fitted activation curve with a large enough effect in the signal ratio; the % refers to the signal ratio; note: series mostly up to about 77 µM; % of control where 0% means no effect); details: NF-kB-bla ME-180 cells, beta-lactamase FRET ratio, 16 h; stronger effect = higher value
Outline: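 NF-kB-bla ME-180 cells carrying a beta-lactamase reporter under an NF-kB response element, 2,000 cells/well, exposed to compound for 16 hr at 37C; FRET-based beta-lactamase fluorescence read-out of pathway activation.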

[10] = qHTS assay to identify small molecules that stimulate interleukin-8 (IL-8) secretion (AID 651758; active = well fitted activation curve with a large enough effect in the signal ratio; the % refers to the signal ratio; note: 0% is about no effect)
Outline: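 THP-1 cells (2000/well) exposed to compound 16 h at 37 C; secreted IL-8 then detected by HTRF with cryptate- and XL665-labelled anti-IL-8 antibody pair after 1-3 h at room temperature.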

CC(C)NCC(O)c1ccc(O)c(O)c1 (stereo unspecified)
inactive: Potency [1] | Potency [2] | outcome [3] | activation [4] 0.956% and 0.375% | max response [5] -1.03% and -0.0809%

CC(COc1ccccc1)N(CCCl)Cc1ccccc1 (stereo unspecified)
inactive: outcome [3] | max response [5] -4.85% and -2.28%

Cn1c(=O)c2c(ncn2C)n(C)c1=O
inactive: Potency [6] | outcome [3] | activation [4] -0.0272% and 0.654% | max response [5] -7.69% and -2.94%

NCCS(=O)(=O)O
inactive: Potency [1] | Potency [2] | outcome [3] | activation [4] -0.375% | max response [5] 5.59%

CC[C@@]1(O)C(=O)OCc2c1cc1n(c2=O)Cc2cc3c(CN(C)C)c(O)ccc3nc2-1
active: Potency [7] 0.0074 µM | Potency [8] 1.48 µM

Nc1ccn([C@H]2CC[C@@H](CO)O2)c(=O)n1
inactive: Potency [6] | activation [9] -0.557% and 0.274% | outcome [3] | max response [5] -1.99% and 0.814%

Cc1ccc(-c2cc(C(F)(F)F)nn2-c2ccc(S(N)(=O)=O)cc2)cc1
active: Potency [8] 54 µM | Potency [6] 66.8 µM | Potency [1] 42.2 µM | Potency [2] 42.2 µM
inactive: activation [9] -1.1% | outcome [3] | activation [4] -1.91% | max response [5] 3.54%

Cc1cn([C@H]2C=C[C@@H](CO)O2)c(=O)[nH]c1=O
inactive: Potency [6] | outcome [3] | activation [4] 0.0815% and -0.191% and -0.434% | max response [5] 1.44% and 1.55% and -0.234%

COc1ccc2c(c1)c(CC(=O)O)c(C)n2C(=O)c1ccc(Cl)cc1
inactive: outcome [3] | activation [4] 0.534% and -1.07% | max response [5] 11.2% and 10.8%

C[C@](N)(Cc1ccc(O)c(O)c1)C(=O)O
inactive: activation [9] 0.934% | activation [4] -1.04% | max response [5] -1.06%

COc1cc2c(c(OC)c1OC)-c1ccc(OC)c(=O)cc1[C@@H](NC(C)=O)CC2
inactive: activation [9] 2.95% and 1.58% and 1.39% | Potency [1] | Potency [2] | outcome [3] | activation [4] -0.775% and -1.98% and -0.55% | max response [5] -2.35% and 0.0679% and 8.6%

CC(C)C(=O)Nc1ccc([N+](=O)[O-])c(C(F)(F)F)c1
inactive: outcome [3] | activation [4] 3.62% and 3.92% | max response [5] -5.17% and -3.96%

CCOC(=O)C(C)(C)Oc1ccc(Cl)cc1
inactive: Potency [6] | activation [9] -3.61% | activation [4] 0.305% | max response [5] 5.39%

N[C@@H](Cc1c[nH]c2ccc(O)cc12)C(=O)O
inactive: activation [9] 0.166% | Potency [2] | max response [5] -1.51%

CCC1(c2ccccc2)C(=O)NCNC1=O
inactive: Potency [6] | activation [9] 0.499% and -0.837% | outcome [3] | activation [4] -1.18% and 8.62% | max response [5] -5.03% and -3.26%

CN(C)C(=N)N=C(N)N
inactive: Potency [7] | Potency [8]

CC(C)Cc1ccc(C(C)C(=O)O)cc1 (stereo unspecified)
inactive: Potency [6] | activation [9] -1.23% | activation [4] -1.21% | max response [5] -0.128%

CC#C[C@]1(O)CC[C@H]2[C@@H]3CCC4=CC(=O)CCC4=C3[C@@H](c3ccc(N(C)C)cc3)C[C@@]21C
inactive: activation [9] 4.11% | activation [4] 14.1% | max response [5] -3.32%
active: Potency [6] 21.7 µM

COc1ccc(CCN(C)CCCC(C#N)(c2ccc(OC)c(OC)c2)C(C)C)cc1OC (stereo unspecified)
inactive: outcome [3]

O=c1c(-c2ccc(O)cc2)coc2cc(O)cc(O)c12
active: Potency [6] 9.69 µM and 13.3 µM | Potency [1] 5.96 µM | Potency [2] 7.5 µM | Potency [4] 12.6 µM
inactive: activation [9] 3.3% and 4.88% | outcome [10] | max response [5] -1.44% and -0.484%

CN(C)CCOC(c1ccccc1)c1ccccc1
inactive: activation [4] 0.827% | max response [5] -3.61%

COc1ccc2[nH]cc(CCNC(C)=O)c2c1
inactive: Potency [6] | activation [9] -0.27% and 0.655% and 0.179% | outcome [10] | activation [4] 0.634% and 1.82% and 3.42% | max response [5] -3.03% and -8.27% and 0.529%
